{"source": "PubChem BioAssay (NCATS)", "note": "Records with an inconclusive call do not appear. Unmarked numbers belong to inactive results. The source made the active and inactive calls. The call rests on the fitted dose curve; in most records, active means well fitted inhibition curve with a large enough effect; inconclusive means small, poorly fitted or top-dose-only effect; inactive means flat fitted curve, though single readings scatter. Peptide text beside a SMILES is read from it. Potency means the concentration at half of the fitted maximal effect."}
{"tested_on": "CP203", "assay": "qHTS profiling for inhibitors of Plasmodium falciparum proliferation (AID 504749); further: nearly all actives have a fitted effect of over 60% in size;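 on activity, negative = inhibition: 0% = DMSO vehicle and full inhibition = artemisinin control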", "conditions": "P. falciparum in erythrocytes, SYBR Green DNA, 72 h; series mostly up to 28.7 µM; activity, negative = inhibition: at the top concentration", "source_text": "NIH National Institute of Allergy and Infectious Diseases [NIAID] NIH Chemical Genomics Center [NCGC] MLPCN Grant: None Assay Provider: Xinzhuan Su, NIAID NCGC Assay Overview: Plasmodium falciparum is a virulent malarial parasite that kills 1-2 million people worldwide each year. Transmitted by mosquitoes, the sporozoite form of the parasite enters the blood stream to infect hepatocytes, where they become merozoites that infect red blood cells (erythrocytes). Within erythrocytes, merozoites begin a […] cycle of growth and division, after which the parasite is released to infect new red blood cells. Gametocytes, which form within erythrocytes as well, circulate in the bloodstream and are ingested by the mosquito, thereby completing the life cycle. To profile malarial isolates for differential chemical responses and to identify inhibitors of malarial growth, an assay that measures P. falciparum growth and replication within erythrocytes was employed. This assay uses a DNA binding fluorescent dye (SYBR Green) to detect parasite DNA following cell lysis. Because mature erythrocytes lack DNA, only Plasmodium-derived DNA is detected.\nNCGC Assay Protocol Summary: The SYBR Green viability assay was adapted from a method described previously (Plouffe et al., 2008). For screening 3 ul culture medium was dispensed into 1536 well black clear bottom plates (Aurora Biotechnologies) using a Multidrop Combi (Thermo Fisher Scientific Inc.), 23 nL compounds in DMSO were added by a pin tool (Kalypsys), and 5 ul of erythrocytes infected with P. falciparum (0.3% parasitemia, 2.5% hematocrit final concentration) were added. The plates were incubated at 37 C in a humidified incubator in 5% CO2 for 72 h, and 2 ul lysis buffer (20 mM Tris HCl, 10 mM EDTA, 0.16% saponin, 1.6% triton X, 10X SYBR Green I supplied as 10,000X […] by Invitrogen) was added to each well. The plates were mixed for 25 sec with gentle shaking and incubated overnight at room temperature in the dark. The following morning, fluorescence intensity at 485(14) nm excitation and 535(25) nm emission wavelengths was measured on an EnVision (Perkin Elmer) plate reader. Plate reads were normalized relative to the control inhibitor (0.29 uM artemisinin) and vehicle (DMSO) wells present on each plate and then corrected by an algorithm using vehicle-only control plates at the beginning and end of the compound plate stack."}
{"smiles": "COc1ccc(C2(C#N)CCC(C(=O)O)CC2)cc1OC1CCCC1", "note": "(stereo not given)", "activity, negative = inhibition": "1.9%"}
{"smiles": "CCCCN(CCCC)CCC(O)c1cc2c(Cl)cc(Cl)cc2c2cc(C(F)(F)F)ccc12", "note": "(stereo not given)", "Potency": "0.0228 µM (active)"}
{"smiles": "Nc1cc(C(Cl)=C(Cl)Cl)c(S(N)(=O)=O)cc1S(N)(=O)=O", "activity, negative = inhibition": "-8.57% [at 12.8 µM]"}
{"smiles": "C[C@H](Cn1cnc2c(N)ncnc21)OCP(=O)(O)O", "activity, negative = inhibition": "0.157%"}
{"smiles": "COc1ccc2cc([C@H](C)C(=O)O)ccc2c1", "activity, negative = inhibition": "0.461% [at 12.8 µM]"}
{"smiles": "Cc1ccc(C)c(OCCCC(C)(C)C(=O)O)c1", "activity, negative = inhibition": "-0.731%"}
{"smiles": "Nc1cccc2c1CN(C1CCC(=O)NC1=O)C2=O", "note": "(stereo not given)", "activity, negative = inhibition": "-2.96%"}
{"smiles": "CC1(C)NC(=O)N(c2ccc([N+](=O)[O-])c(C(F)(F)F)c2)C1=O", "activity, negative = inhibition": "-0.275%"}
{"smiles": "Cc1c(OCC(F)(F)F)ccnc1CS(=O)c1nc2ccccc2[nH]1", "note": "(stereo not given)", "activity, negative = inhibition": "-6.34%"}
{"smiles": "CN(C)C(=O)COC(=O)Cc1ccc(OC(=O)c2ccc(N=C(N)N)cc2)cc1", "activity, negative = inhibition": "-14.4%"}
{"smiles": "CNC[C@@H](O)[C@@H](O)[C@H](O)[C@H](O)CO", "activity, negative = inhibition": "2.16%"}
{"smiles": "COC(=O)[C@H](Cc1ccccc1)NC(=O)[C@@H](N)CC(=O)O", "note": "(H-Asp-Phe-OMe)", "activity, negative = inhibition": "16.9%"}
{"smiles": "CCC(C)(Oc1ccc(C2(c3ccc(OC(C)(CC)C(=O)O)cc3)CCCCC2)cc1)C(=O)O", "note": "(stereo not given)", "activity, negative = inhibition": "-3.11%"}
{"smiles": "CN(C)CCc1c[nH]c2ccc(Cn3cncn3)cc12", "activity, negative = inhibition": "-8.2%"}
{"smiles": "CNC[C@H](O)c1ccc(O)c(O)c1", "activity, negative = inhibition": "2.69%"}
{"smiles": "CS(=O)(=O)OCCCCOS(C)(=O)=O", "activity, negative = inhibition": "-21.9%"}
{"smiles": "CCCCc1ccc2nc(NC(=O)OC)[nH]c2c1", "activity, negative = inhibition": "-8.56% [at 12.8 µM]"}
{"smiles": "CCC1=C(C)CN(C(=O)NCCc2ccc(S(=O)(=O)NC(=O)NC3CCC(C)CC3)cc2)C1=O", "note": "(stereo not given)", "activity, negative = inhibition": "1.16%"}
{"smiles": "COCCCOc1ccnc(CS(=O)c2nc3ccccc3[nH]2)c1C", "note": "(stereo not given)", "activity, negative = inhibition": "-19.7%"}
{"smiles": "CCCc1cc(=O)[nH]c(=S)[nH]1", "activity, negative = inhibition": "4.03%"}
{"smiles": "CCc1nc(N)nc(N)c1-c1ccc(Cl)cc1", "activity, negative = inhibition": "-15.1%"}
{"smiles": "Nc1ccc(S(N)(=O)=O)cc1", "activity, negative = inhibition": "-3.22%"}
{"smiles": "Cc1cc(C2CCCCC2)n(O)c(=O)c1", "Potency": "6.42 µM (active)"}
{"smiles": "CC(C)c1ccc2oc3nc(N)c(C(=O)O)cc3c(=O)c2c1", "activity, negative = inhibition": "-1.49%"}
{"smiles": "Clc1ccc(C(Cn2ccnc2)OCc2ccsc2Cl)c(Cl)c1", "note": "(stereo not given)", "Potency": "4.78 µM (active)"}
{"smiles": "CCN(CC)CCOc1ccc(Cc2ccccc2)cc1", "activity, negative = inhibition": "8.1%"}
{"smiles": "CCOc1cc(CC(=O)N[C@@H](CC(C)C)c2ccccc2N2CCCCC2)ccc1C(=O)O", "activity, negative = inhibition": "-4.27% [at 12.8 µM]"}
{"smiles": "Cc1cc2c(s1)Nc1ccccc1N=C2N1CCN(C)CC1", "activity, negative = inhibition": "6.13%"}
{"smiles": "O=C1CCc2ccc(OCCCCN3CCN(c4cccc(Cl)c4Cl)CC3)cc2N1", "activity, negative = inhibition": "9.51%"}
{"smiles": "C=C(c1ccc(C(=O)O)cc1)c1cc2c(cc1C)C(C)(C)CCC2(C)C", "activity, negative = inhibition": "0.335%"}
{"smiles": "CCCCC(CC)COC(=O)C(C#N)=C(c1ccccc1)c1ccccc1", "note": "(stereo not given)", "activity, negative = inhibition": "-21.2%"}
{"smiles": "Cc1nc2n(c(=O)c1CCN1CCC(c3noc4cc(F)ccc34)CC1)CCCC2", "activity, negative = inhibition": "-0.908%"}
{"smiles": "Cc1cc2cc3c(C)cc(=O)oc3c(C)c2o1", "activity, negative = inhibition": "-15.2% [at 12.8 µM]"}
{"smiles": "CC1(C)CCC(C)(C)c2cc(NC(=O)c3ccc(C(=O)O)cc3)ccc21", "activity, negative = inhibition": "-13.3%"}
{"smiles": "N=C(N=C(N)N)N1CCOCC1", "activity, negative = inhibition": "-1.63% [at 12.8 µM]"}
{"smiles": "COC(=O)C1=C(C)NC(C)=C(C(=O)OCCCN2CCC(c3ccccc3)(c3ccccc3)CC2)C1c1cccc([N+](=O)[O-])c1", "note": "(stereo not given)", "Potency": "9.53 µM (active)"}
{"smiles": "N[C@@H](Cc1cc(I)c(Oc2cc(I)c(O)c(I)c2)c(I)c1)C(=O)O", "activity, negative = inhibition": "-17.5%"}
{"smiles": "Cc1cc(=O)oc2cc(O)ccc12", "activity, negative = inhibition": "-3.91% [at 12.8 µM]"}
{"smiles": "COc1cc2c(cc1OC)C1CC(=O)C(CC(C)C)CN1CC2", "note": "(stereo not given)", "activity, negative = inhibition": "-8.08%"}
{"smiles": "COC1=C(OC)C(=O)C(CCCCCCCCCCO)=C(C)C1=O", "activity, negative = inhibition": "-8.71%"}
